Laboratory results as given in PubChem BioAssay (Tox21).
Inconclusive results are not listed. A call without a number means that no potency is given here. Activity calls are given as the source filed them. Calls come from the whole dose curve; as a rule, active = well fitted cell-killing curve with a large enough effect in the repeat runs; inconclusive = weak or mixed curves, or effect the other way; inactive = flat fitted curve, though single readings scatter.

Experiment: qHTS RealTime-Glo MT Cell Viability Assay in HEK293 cells - 0 hour (AID 1224880); note: top concentration of the series differs between compounds; nearly all actives have a fitted effect of over 45% in size
Conditions: RealTime-Glo luminescence; series mostly up to 76.8 µM
Text: U.S. Tox21 Program National Center for Advancing Translational Sciences [NCATS] NIH Chemical Genomics Center [NCGC] U.S. Environmental Protection Agency [EPA] National Institutes of Environmental Health Sciences [NIEHS] National Toxicology Program [NTP] U.S. Food and Drug Administration [FDA] Tox21 Assay Overview: Measure of cell viability is critical in the cell-base assay. Analysis of cell viability is necessary for the characterization of cell responses to cytotoxic drugs and environmental stress. A RealTime-Glo MT Cell Viability Assay to monitor cell viability in real time of continues cell culture during 40 hours of compound treatment was used to screen Tox21 10K library compounds in Hek293 cells. The RealTime-Glo MT Cell Viability Assay is a nonlytic, homogeneous, bioluminescent method to measure cell viability in real time using a simple, plate-based method. The assay involves adding NanoLuc luciferase and a cell-permeant prosubstrate to cells in culture. Viable cells reduce the proprietary prosubstrate to generate a substrate for NanoLuc luciferase. This substrate diffuses from cells into the surrounding culture medium, where it is rapidly used by the NanoLuc Enzyme to produce a luminescent signal. The signal correlates with the number of viable cells, making the assay well suited for cytotoxicity studies.
Tox21 Assay Protocol Summary: The mixture of Hek293 cell suspension and reagents were dispensed at 600cells/6 ul/well in 1536-well tissue culture treated black solid bottom plates using a Multidrop dispenser. After the assay plates were incubated at a 37 C/5% CO2 incubator for 5 hours, 23 nL of compounds dissolved in DMSO, positive and negative controls was transferred to the assay plate by a pintool work station. The plates were incubated at 37 C for 40 hours. The luminescence intensity were measured at 0h, 8h, 16h, 24h, 32h and 40h time points using ViewLux plate reader during compound treatment.

Structure (SMILES) | Potency | activity change, negative = cytotoxicity
COC(=O)CCSCCC(=O)OC | inactive | –
CCOC(C)(C)C | inactive | –
CCCCCCCCCCCCCC=O | – | 8.28% [at 6.97 µM] (inactive)
CCOC(=O)CC(C)=O | inactive | –
Cc1nc2c([nH]1)c(=O)n(C)c(=O)n2Cc1ccco1 | inactive | –
CC/C=C\CC/C=C/C(OCC)OCC | inactive | –
O=[N+]([O-])c1ccc(F)cc1F | inactive | –
Nc1ccc(S(=O)(=O)Nc2ccnn2-c2ccccc2)cc1 | – | 3.82% [at 15.8 µM] (inactive)
CCC(C)C1CCCCC1=O (stereo not given) | inactive | –
CCOC(=O)C(=O)OCC | inactive | –
CC(=O)N(CC(O)CO)c1c(I)c(C(=O)NCCO)c(I)c(C(=O)NCC(O)CO)c1I (stereo not given) | inactive | –
COCCc1ccc(OCC(O)CNC(C)C)cc1 (stereo not given) | inactive | –
C[C@H](NC(CCc1ccccc1)C(=O)O)C(=O)N1CCC[C@H]1C(=O)O (stereo not given in full) | inactive | –
Cc1c(NC(C)C)c(=O)n(-c2ccccc2)n1C | inactive | –
Cc1cc2c(cc1S(N)(=O)=O)S(=O)(=O)CCC2 | inactive | –
CCCN(CCC)CCc1cccc2c1CC(=O)N2 | inactive | –
ClC(Cl)(Br)Br | inactive | –
CC(=O)c1ccccc1O | inactive | –
CCCCCCCCCCCCCCCCC | inactive | –
Nc1cc(=O)[nH]c(N)n1 | inactive | –

Structure (SMILES) | Potency | activity change, negative = cytotoxicity
CC(=O)OC/C=C(\C)CC/C=C(\C)CCC=C(C)C | inactive | –
CCOC(=O)[C@H](CCc1ccccc1)N[C@@H](C)C(=O)N1[C@H](C(=O)O)C[C@@H]2CCC[C@@H]21 | inactive | –
COC(=O)CC(C)=O | inactive | –
CCOC(=O)CCC(C)=O | inactive | –
Nc1ccccc1S(=O)(=O)O | inactive | –
CCOC(=O)c1cccc(N)c1 | inactive | –
C[C@](N)(Cc1ccc(O)cc1)C(=O)O | – | 0.416% [at 6.97 µM] (inactive)
c1ccc([C@H]2CN3CCSC3=N2)cc1 | inactive | –
Cc1sccc1Br | inactive | –
CC(C)(C)NCCNC(C)(C)C | inactive | –
CC(=O)Nc1c(I)cc(I)c(C(=O)O)c1I | inactive | –
Cc1c(O)cccc1O | inactive | –
CC/C=C\CC/C=C/CO | inactive | –
NC(CSCC(=O)O)C(=O)O (stereo not given) | inactive | –
CC(C)NCCCC1(C(N)=O)c2ccccc2-c2ccccc21 | inactive | –
N=C(N)c1ccc(OCCCOc2ccc(C(=N)N)cc2)cc1 | inactive | –
O=C(O)CCCl | inactive | –
COC(=O)c1c(Cl)c(Cl)c(C(=O)OC)c(Cl)c1Cl | inactive | –
Cn1c(N)c(N=O)c(=O)n(C)c1=O | inactive | –
CCn1nc(C(=O)O)c(=O)c2cc3c(cc21)OCO3 | inactive | –
